Assay outcomes as filed in PubChem BioAssay.
The list is not random: actives were taken first. Their share in the collection is about 11%.
G9a block: inhibitors of human histone lysine methyltransferase G9a; G9a H3K9 monomethylation, AlphaScreen, 2 h; Potency, µM (highest dose often 102 µM), without a hit: at the top dose activity, negative = inhibition, usual class: inhibitors; Q96KQ7; AID 504332; 350,000 compounds, 8.8% hits; note: potency is the fitted concentration of half-maximal effect; nearly all actives have a fitted effect of over 75% in size
Target sequence (Q96KQ7 913-1193 limits assumed): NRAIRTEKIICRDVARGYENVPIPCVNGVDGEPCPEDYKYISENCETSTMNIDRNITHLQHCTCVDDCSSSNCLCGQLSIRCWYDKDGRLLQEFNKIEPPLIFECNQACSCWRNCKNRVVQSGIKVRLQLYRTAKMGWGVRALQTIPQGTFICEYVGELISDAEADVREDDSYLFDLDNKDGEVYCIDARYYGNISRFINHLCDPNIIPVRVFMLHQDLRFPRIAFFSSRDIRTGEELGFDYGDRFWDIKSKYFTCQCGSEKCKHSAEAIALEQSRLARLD
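Enzyme 20 nM + cpd, 15 min RT; add b-H3K9 pep 500 nM / SAM 20 uM; 2 h RT; anti-H3K9me1 Ab 0.5 ug/mL + SA donor / anti-rabbit acceptor beads 20 ug/mL each, 10 min; AlphaScreen read.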
Tau fibril ThT: blocks human tau fibril formation measured by thioflavin T | 270,000 compounds, 2.1% hits | Potency, µM (series often up to 57.4 µM), without a hit: at the top dose activity, negative = inhibition, most hits filed as inhibitors | AID 1460 | P10636 | recombinant tau K18 P301L, heparin-induced fibrillization, ThT fluorescence; note: potency is the fitted concentration of half-maximal effect; nearly all actives have a fitted effect of over 55% in size
Target sequence (P10636 561-689 P618L limits assumed): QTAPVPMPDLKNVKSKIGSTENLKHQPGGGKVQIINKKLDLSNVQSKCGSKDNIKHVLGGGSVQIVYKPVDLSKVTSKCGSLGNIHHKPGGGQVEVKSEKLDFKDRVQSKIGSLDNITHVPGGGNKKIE
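Aggregation was driven by heparin (20 uM final) acting on recombinant tau […] bearing P301L in 100 mM sodium acetate pH 7; fibrils were detected with Thioflavin T.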
Sfp inh: inhibitors of Bacillus subtilis Sfp phosphopantetheinyl transferase; Biochemical Sfp PPTase activity, qHTS; Potency, µM, inactives show largest response in the series, negative = inhibition, most hits filed as inhibitors; 310,000 compounds, 3.5% hits; AID 1490;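 note: the enzyme is Sfp with the accession as filed and its product quenches rhodamine fluorescence; potency is the fitted concentration of half-maximal effect; 0% = enzyme reaction without inhibitor and -100% = no enzyme wells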
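Reaction rates are the 30-min fluorescence difference (ex 525, em 598 nm) in wells containing 15 nM Sfp, 5 uM rhodamine-CoA and 12.5 uM BHQ-2-YbbR at pH 7.6 with 10 mM MgCl2.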
Coupling enz: coupling enzyme interference in Giardia aldolase counter-screen | coupling enzyme system counterscreen, AmpLite Red fluorescence | activity change, negative = inhibition, % at 58.2 µM, hits read low | 290,000 compounds, 0.67% hits | AID 2472; in the data active = activity change below about -30%
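Fluorescence at 525 nm excitation and 598 nm emission measured inhibition of the coupled detection system without aldolase. Compounds (at 57.5 uM final) were preincubated 10 min at room temperature with coupling enzyme reagent before a 20 min substrate/AmpLite Red step.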
Tau fluor counter: counter-screen for tau fibril formation inhibitors; 280,000 compounds, 0.93% hits; tau K18 P301L (four-repeat tau fragment) Alexa594 fluorescence, heparin fibrillization; Potency, µM (doses to about 57.7 µM), for inactives: top-dose activity change, negative = decrease; note: potency is the fitted concentration of half-maximal effect; nearly all actives have a fitted effect of over 55% in size
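Human K18 P301L tau (15 uM unlabeled plus 0.24 uM Alexa 594-labeled, final) in 100 mM sodium acetate pH 7 was mixed with compound and 20 uM heparin and incubated 6 hr at 37 C.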
Tau FP inhib: blocks human tau fibril formation measured by polarization; P10636; K18 P301L tau heparin fibrillization, Alexa594 FP, 6 h; Potency, µM (highest dose often 57.7 µM), without a hit: top-dose activity, negative = inhibition, actives largely listed as inhibitors; 280,000 compounds, 0.39% hits; note: potency is the fitted concentration of half-maximal effect; nearly all actives have a fitted effect of over 55% in size
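FP of Alexa 594-tau after heparin (20 uM) induction. Substrate: human K18 P301L, 15 uM unlabeled, 0.24 uM labeled. Buffer 100 mM sodium acetate pH 7. 6 hr, 37 C.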
Starred values were filed as active, the others as inactive; u = inconclusive; x = not tested or not shown; ! = not active in a repeat; [ ] = remark or other dose. Unless noted, calls come from the whole dose curve; as a rule, active = well fitted curve in the direction sought with a large enough effect; inconclusive = small, poorly fitted or top-dose-only effect, or another doubt; inactive = no such curve, though single readings can be large; an effect the other way counts as inactive or inconclusive. Unless noted, % is set by controls: 0 for no effect and ±100 for the full control effect.

SMILES	G9a block	Tau fibril ThT	Sfp inh	Coupling enz	Tau fluor counter	Tau FP inhib
c1ccc(-c2cnnc(SCc3cn4cccnc4n3)n2)cc1	u	-11.1%	u	1.1	-8.8%	3.4%
COc1cc(NC(=O)Nc2cccc(Cl)c2)c(OC)cc1NC(=O)CN1CCCCC1	12.6µM*	u	4.0%	-4.7	8.91µM*[quencher]	u
Cn1c(/C=C/c2cccc([N+](=O)[O-])c2)c([N+](=O)[O-])c(=O)n(C)c1=O	-8.9%	x	3.3%	3.1	x	x
Cc1ccccc1C(=O)N1CC(=O)Nc2ccc(Cl)cc2C1c1ccccc1 (centres undefined)	u	-8.3%	x	x	-14.1%	-6.3%
Cc1ccc(CNC(=O)COC(=O)c2ccc(S(=O)(=O)NCc3ccco3)cc2)cc1	-24.0%[59 µM]	x	x	x	x	x
C#CCOCCOCCOCCNc1nc(N2CCN(C(=O)[C@H]([C@@H](C)O)n3cc(CCCCN)nn3)CC2)nc(N2CCN(C(=O)[C@H](Cc3ccc(O)cc3)n3cc(CCO)nn3)CC2)n1	50.1µM*	-10.3%	u	0.9	-13.8%	7.9%
O=C1NC(=O)/C(=C/c2ccc(-c3ccc(F)cc3O)o2)S1	21.2µM*	x	x	x	x	x
COc1cccc(NC(=O)CCNC(=O)c2ccccc2Cl)c1	-9.0%	-2.6%	8.3%	0.7	-3.0%	1.8%
CCCCNC(=O)[C@H]1C[C@H]1[C@@H](O)[C@H](CO)NC(=O)[C@H](Cc1ccccc1)NC(=O)OC(C)(C)C	20.9%	x	15.0%	-1.7	x	x
CCOC(=O)c1c(CSC(=N)N)n(-c2ccccc2)c2cc(Br)c(OC(C)=O)cc12	50.1µM*	u	u	-2.4	u	4.8%
COc1cccc(/C=C2\SC(N3CCC(C)CC3)=NC2=O)c1OC	28.2µM*	x	50.1µM*	-3.1	x	x
CCOc1ccc(S(=O)(=O)NC(C)C)cc1C(N)=O	-0.1%	14.8%	7.6%	-0.7	11.3%	2.9%
Nc1c(-c2ccc(Cl)cc2)cnc2c(-c3ccccc3)cnn12	16.6%	x	8.7%	0.2	x	x
CC1CN(CCCCOc2ccc(F)cc2)CC(C)O1 (centres undefined)	10µM*	6.7%	-27.9%	-2.1	13.1%	1.6%
CCCCn1cc(S(=O)(=O)c2ccc(Cl)cc2)c(=O)c2cc(F)c(N3CCCCC3)cc21	5.6%[59 µM]	-11.6%	x	x	-4.2%	-13.2%
Cc1ccc(C)c(-n2nnc(-c3nc(-c4ccc(Cl)cc4)no3)c2N)c1	-1.0%[59 µM]	0.2%	x	x	-4.1%	-7.7%
CCOC(=O)c1c(NC(=O)COc2ccc(Cl)cc2C)sc2c1CCCCC2	6.31µM*	-13.5%	x	x	-10.8%	-3.1%
Oc1ccc(Nc2nc3ccccc3nc2Nc2ccc(O)cc2)cc1	10µM*	15.8µM*	-29.1%	-11.6	7.08µM*[quencher]	u
CC1=CCC(C(=O)O)C(C(=O)NC2CCCCC2)C1 (centres undefined)	31.6µM*	x	8.5%	3.5	x	x
CCOC(=O)c1ccc(S(=O)(=O)n2c(CN3CCCCC3)nc3ccccc32)cc1	50.1µM*	u	4.9%	-0.7	-12.4%	-0.2%
CC(C)(NO)/C(=N\O)c1ccccc1	10µM*	-8.3%	-6.7%	-0.9	-10.6%	-3.7%
CCC(=O)NC(c1ccc(OC)cc1)c1c(O)ccc2ccccc12 (centres undefined)	u	1.3%	-0.3%	1.4	-20.7%	1.3%
CC1=C(C)/C(=N\OS(=O)(=O)c2ccc(C)cc2)C=CC1=O	20µM*	10µM*	31.6µM*	-85.0*	u	15.8µM*
Cc1nc(SCC(=O)N(C)Cc2ccco2)c2c(C)c(C)sc2n1	50.1µM*	u	-11.7%	2.4	-7.6%	-7.2%
S=c1[nH]nc(COc2ccccc2)n1/N=C/C(Cl)=C/c1ccccc1	9.5%[0.501 µM]	u	56.2µM*	-1.6	-24.0%	-13.3%
SMILES	G9a block	Tau fibril ThT	Sfp inh	Coupling enz	Tau fluor counter	Tau FP inhib
CCOC(=O)c1ccc(NC(=O)C(C)N(c2ccc(OCC)cc2)S(C)(=O)=O)cc1 (centres undefined)	u	u	x	x	-29.2%	-10.4%
Cn1c(CN2CCOCC2)nnc1SCC(=O)Nc1cccc(C(F)(F)F)c1	-12.5%[59 µM]	x	15.4%	0.0	x	x
Cc1cccc(NC(=O)C(NS(=O)(=O)c2ccc3c(c2)CCC(=O)N3)c2ccccc2)n1 (centres undefined)	22.4µM*	-19.1%	-28.6%	-1.4	-9.6%	-9.4%
Cc1ccc(C(=O)CSc2nnc3ccc4ccccc4n23)cc1	-27.5%[59 µM]	-13.2%	x	x	-0.7%	9.5%
Cc1ccccc1NC(=O)CSc1nnc(-c2ccco2)n1N	7.94µM*	x	x	x	x	x
COc1ccc(-n2c(O)c(/C=N/n3cnnc3)c3ccccc3c2=O)cc1	50.1µM*	-6.5%	4.6%	-0.3	-6.8%	4.3%
O=C(NCc1ccccc1CN1CCCC1)C1CCN(C(=O)c2ccc(F)cc2)CC1	-6.4%[2.33 µM]	x	x	x	x	x
CCc1ccc(OCC(=O)N(Cc2ccco2)Cc2ccco2)cc1	-7.9%[59 µM]	-9.7%	x	x	-9.1%	2.6%
COc1ccc(-c2[nH]c3ccccc3c2SCCNC(=O)c2ccc(S(=O)(=O)N(C)C)cc2)cc1	-30.8%[59 µM]	-10.4%	x	x	3.98µM*[quencher]	3.0%
COc1ccc(NC(=O)CNc2cc(S(=O)(=O)N3CCOCC3)ccc2NCC2CCCO2)cc1 (centres undefined)	6.31µM*	u	6.5%	-13.6	-21.9%	-2.0%
CC(=O)Oc1cc2c(c(C)c1OC(C)=O)CC=C1[C@]3(C)CC[C@]4(C)CC[C@@](C)(C(=O)O)CC4[C@]3(C)CC[C@]12C (some centres undefined)	x	-12.9%	-2.9%	1.5	-1.4%	0.7%
C/C=C(\C)C(=O)NCCN1C2=NC[C@H](C(C)C)N2C[C@@H]1Cc1ccc(OC)cc1	2.5%[59 µM]	-16.2%	-11.8%	2.0	-7.9%	-5.2%
